Measurements taken from PubChem BioAssay (NCATS).
A number with no mark means an inactive call. Calls follow the shape of the dose curve; as a rule, active = well fitted curve in the direction sought with a large enough effect; inconclusive = small, poorly fitted or top-dose-only effect, or another doubt; inactive = no such curve, though single readings can be large or run the other way.

assay: Cellular Toxicity (caspase-3) HUV-EC-C (AID 656); conditions: HUV-EC-C cells, caspase-3 activation (apoptosis), vehicle = 0, 100 µM tamoxifen = 100%; series mostly up to 92.2 µM; caspase-3 activation: at the top concentration;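 also: cells exposed to compound for 16 h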
Description: NIH Chemical Genomics Center [NCGC]
NIH Molecular Libraries Screening Centers Network [MLSCN]
National Institutes of Environmental Health Sciences [NIEHS]
National Toxicology Program [NTP]
We have developed a 1536-well cell-based assay for quantitative high throughput screening (qHTS) against a number of cell lines to determine in vitro caspase 3/7 of small molecules. This particular assay uses the HUV-EC-C cell line which is derived from normal human vascular endothelial cells.
NCGC Assay Protocol Summary:
The Caspase-Glo 3/7 assay (Promega) is a homogeneous method to measure caspase-3 and caspase-7 activities in cultured cells. The quantitation of caspase 3/7 activity is based on the cleavage of a peptide-aminoluciferin substrate. After caspase cleaves the substrate the free aminoluciferin is liberated and serves as the substrate of luciferase, which generates the light. The luminescent signal is proportional to amount of caspase 3/7 activity present.
Using the Caspase-Glo 3/7 assay, the amount of caspase 3/7 activity was measured in the HUV-EC-C cell line with complete culture medium following compound treatment for 16 hours. The assay was performed in opaque white 1536-well plates. In the screen, tamoxifen and doxorubicin were used as positive controls. Library compounds were measured for their ability to cause the activation of caspase 3/7 in the cell line, as reflected by an increase in luminescence signal, in a concentration-dependent manner. Data were normalized to the controls for basal activity (DMSO only) and 100% stimulation (100 uM tamoxifen). AC50 values were determined from concentration-response data modeled with the standard Hill equation.
qHTS protocol for caspase 3/7 assay in HUV-EC-C cell line
[Step] [Parameter] [Value] [Description]
1. Reagent; 5 uL; 1000 HUV-EC-C cells/well
2. Time; 5 hr; 37 °C incubation
4. Controls; 23 nL; Tamoxifen 0.23 uM to 100 uM & doxorubicin 7.0 pM to 100 uM
5. Time; 16 hr; 37 °C incubation
6. Reagent; 5 uL; Caspase-Glo 3/7 reagent
7. Time; 20 min; Room Temperature
8. Detection; Luminescence; Viewlux plate reader
Keywords: caspase 3/7, apoptosis, HUV-EC-C cell line, luminescence, NTPHTS, NTPHTS_NCGC, NIEHS, EPA, DSSTox, MLSMR, MLSCN, NIH Roadmap, qHTS, NCGC

SMILES | caspase-3 activation
CCCC[N+](=O)[O-] | 6.17%
Nc1cccc2ccccc12 | -0.0182%
O=[N+]([O-])c1ccccc1O | -0.975%
Oc1cc(Cl)c(Cl)c(Cl)c1 | 10.2%
Cl/C=C\Cl | 0.248%
N#CCCC#N | 0.101%
COc1cc(-c2ccc(N)c(OC)c2)ccc1N | -6.08%
C=CCCC#N | -2.07%
CN(C)c1ccc(N(C)C)cc1 | -4.65%
Nc1ccc2ccccc2c1 | -4.14%
[N-]=[N+]=[N-] | 0.611%
C=CC=O | -1.27%
Cc1ccc(N)cc1N | -0.18%
C[N+](=O)[O-] | 0.668%
C=CC#N | -4.16%
Nc1cc(Cl)cc(Cl)c1 | -0.895%
[O-][Cl+2]([O-])O | -0.611%
CCOC(=O)CC(SP(=O)(OC)OC)C(=O)OCC (stereo not given) | 5.14%
O=C(O)C(Cl)(Cl)Br | 3.29%
CCCCNC(=O)n1c(NC(=O)OC)nc2ccccc21 | -7.05%

SMILES | caspase-3 activation
CCCCCc1cc(O)cc(O)c1 | 0.512%
c1ccc(OCC2CO2)cc1 (stereo not given) | 1.36%
CCCCCCCCCCCCCl | -3.84%
CN(C)c1ccccc1 | -0.476%
CN(C)C(=O)Cl | 0.861%
O=[N+]([O-])c1ccc(Cl)c(Cl)c1Cl | -2.32%
O=C(O)c1cc(Cl)ccc1Cl | 1.22%
Nc1cc(Cl)ccc1Cl | -3.13%
COc1ccc(C=O)cc1 | 5.12%
Cl/C=C/Cl | 2.8%
ClCCOCOCCCl | 3.91%
Brc1cccc(-c2ccccc2)c1 | -2.42%
BrCC(Br)(Br)Br | -1.93%
[C-]1=CC=CC1.[C-]1=CC=CC1.[Cl-].[Cl-].[Ti+4] | 1.47%
C/C=C/CC#N | -1.12%
ClC(Cl)C(Cl)Cl | -2.19%
O=[N+]([O-])c1ccc(Cl)cc1 | -0.3%
N#CCc1ccccc1 | -2.13%
CSSC | 1.72%
O=C(O)c1cccc(Cl)c1 | -5.46%
